We go through nine molecules from PubChem BioAssay (NCI).

Several values for one entry are separate records, joined by “and”; a condition that tells them apart may be missing. Identical values can stand only once. About 83,000 compounds went through this panel and 20% of them were active in at least one assay; those are over-represented in the sample as a whole.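 Cells were grown in 96-well plates and exposed to the test compound at a single concentration for 48 hours; results are reported as percent growth, with values below 10 considered active.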 A number with no mark means an inactive call. Activity calls are given as the source filed them.

Among the test systems are HCT-15 colon; HT29 colon; SNB-75 CNS; SNB-19 CNS; U251 CNS; PC-3 prostate; SK-MEL-5 melanoma; LOX IMVI melanoma; SK-MEL-28 melanoma; SK-MEL-2 melanoma; EKVX NSCLC; SN12C renal; UO-31 renal; TK-10 renal; ACHN renal; CAKI-1 renal; A498 renal; CCRF-CEM leukemia; MOLT-4 leukemia; UACC-62 melanoma.
Assay in all cases: NCI-60 one-dose screen, 48 h (100 = growth as untreated, 0 = no growth, -100 = all killed)
What all share (conditions): 10 µM unless noted

Consider `CC(=O)OC[C@]12CCC(C)(C)C=C1[C@H]1CC[C@@H]3[C@@]4(C)CCCNC(C)(C)[C@@H]4CC[C@@]3(C)[C@]1(C)CC2`, for which the growth in the assay on HCT-15 colon was 89.6%; with HT29 colon, 31.6%; in the assay with SNB-75 CNS, 71.8%; in the assay on SNB-19 CNS, 53.4%; in the assay on U251 CNS, 35.3%; in the assay with PC-3 prostate, 37%. In addition, the growth was 9.31% (active) in the assay on SK-MEL-5 melanoma; 72.5% in the assay on LOX IMVI melanoma; 59.1% in the assay on SK-MEL-28 melanoma; 90.7% with SK-MEL-2 melanoma; 89.5% in the assay with EKVX NSCLC; 68.8% in the assay on SN12C renal. Further, the growth is 91.5% in the assay with UO-31 renal; 94.9% in the assay on TK-10 renal; 99.3% in the assay on ACHN renal; 88.9% with CAKI-1 renal; 97.9% in the assay with A498 renal; 39.3% in the assay on CCRF-CEM leukemia. Also, in the assay with MOLT-4 leukemia, the growth is 38.8%.
Consider `[2H]C([2H])([2H])Oc1cc(F)ccc1/C=C/C(=O)/C=C(/C=C/c1ccc(F)cc1OC([2H])([2H])[2H])OB(F)F`, for which the growth in the assay with HCT-15 colon is 25.3%; with HT29 colon it was 32.4%; in the assay on SNB-75 CNS, 81.1%; with SNB-19 CNS, 56.9%; with U251 CNS, 31.7%; in the assay on PC-3 prostate, 43.8%. In addition, the growth with SK-MEL-5 melanoma was 30.6%; in the assay on LOX IMVI melanoma, 2.12% (active); in the assay with SK-MEL-28 melanoma, 29.5%; with SK-MEL-2 melanoma, 48%; with EKVX NSCLC, 76.6%; in the assay on SN12C renal, 42.6%. Besides, the growth was 49.5% with UO-31 renal; 43.6% in the assay on TK-10 renal; 14.8% with ACHN renal; 18.2% in the assay on CAKI-1 renal; 89% in the assay on A498 renal; 1.25% (active) with MOLT-4 leukemia.
As to `Cc1ccc(-c2nc(SCC(=O)c3ccc(C#N)cc3)[nH]c(=O)c2C#N)cc1`, the growth with HCT-15 colon is 105%; with HT29 colon, 97.9%; in the assay on SNB-75 CNS, 87.5%; in the assay with SNB-19 CNS, 106%; in the assay on U251 CNS, 100%; in the assay on PC-3 prostate it was 104%. For the same molecule, the growth is 114% in the assay on SK-MEL-5 melanoma; 99.2% in the assay on UACC-62 melanoma; 104% with SK-MEL-2 melanoma; 113% in the assay on EKVX NSCLC; 108% in the assay on SN12C renal; 76.7% in the assay with UO-31 renal. Also, the growth with TK-10 renal was 99.7%; in the assay on ACHN renal it was 96.1%; in the assay with CAKI-1 renal, 93.4%; in the assay with A498 renal, 105%; in the assay on CCRF-CEM leukemia it was 114%; in the assay with MOLT-4 leukemia, 110%.
On to `Nc1nc(N)c2c(n1)NC(c1ccc(Cl)cc1)CC(c1cccc(Nc3ccncc3)c1)=N2` (centres undefined), for which the growth was 71.5% in the assay with HCT-15 colon; 21% in the assay on HT29 colon; 67.2% in the assay on SNB-75 CNS; 61.8% in the assay on SNB-19 CNS; 34.6% in the assay on U251 CNS; 38.2% in the assay with PC-3 prostate. Besides, the growth is 52.1% with SK-MEL-5 melanoma; 25.4% in the assay on LOX IMVI melanoma; 72.2% with SK-MEL-28 melanoma; 76.3% in the assay with SK-MEL-2 melanoma; 62.1% with EKVX NSCLC; 53% with SN12C renal. For the same molecule, the growth in the assay on UO-31 renal is 90.6%; in the assay on TK-10 renal, 113%; in the assay with ACHN renal, 73.5%; with CAKI-1 renal, 73.7%; in the assay on A498 renal it was 81.1%; in the assay on CCRF-CEM leukemia, 32.7%. For the same molecule, the growth in the assay with MOLT-4 leukemia was 38.1%.
As to `CCCc1cc(C(N)=S)ccn1`, the growth with HCT-15 colon was 102%; in the assay with HT29 colon, 97.6%; with SNB-75 CNS, 103%; in the assay with SNB-19 CNS, 115%; with U251 CNS, 103%; in the assay on PC-3 prostate, 98.3%. Besides, the growth with SK-MEL-5 melanoma is 107%; with LOX IMVI melanoma, 96.7%; with SK-MEL-28 melanoma, 116%; in the assay with SK-MEL-2 melanoma it was 103%; in the assay on EKVX NSCLC, 99.1%; in the assay with SN12C renal it was 105%. For the same molecule, the growth in the assay with TK-10 renal was 100%; in the assay with ACHN renal it was 102%; in the assay on A498 renal it was 125%; with CCRF-CEM leukemia it was 113%; in the assay with MOLT-4 leukemia, 105%.
On to `CCN1C(=O)/C(=c2\sc3n(c2=O)C2C(NN=3)N(CC)C(=O)N2CC)c2ccccc21` (centres undefined), for which the growth with HCT-15 colon was 19.3%; with HT29 colon, 13%; in the assay with SNB-75 CNS it was 5.72% (active); in the assay on SNB-19 CNS, 42%; with U251 CNS it was 32.3%; in the assay with PC-3 prostate, 26.3%. Further, the growth in the assay with SK-MEL-5 melanoma is 12.7%; in the assay with LOX IMVI melanoma, 33%; in the assay with SK-MEL-28 melanoma it was 54.2%; in the assay with SK-MEL-2 melanoma, 60.1%; in the assay with EKVX NSCLC, 65%; in the assay on SN12C renal, 29.1%. Also, the growth in the assay with UO-31 renal is 51.2%; in the assay on TK-10 renal it was 76.6%; with ACHN renal, 38.5%; in the assay with CAKI-1 renal, 45.7%; in the assay on A498 renal, -25.4% (active); in the assay on CCRF-CEM leukemia, 25.7%. Also, in the assay with MOLT-4 leukemia, the growth was 26.6%.
In the case of `CC/C(=C(/c1ccc(Cl)cc1)c1ccc(OCCN2CCOCC2)cc1)c1ccccc1`, the growth in the assay with HCT-15 colon was 94.1%; in the assay on HT29 colon, 75.6%; in the assay with SNB-75 CNS it was 105%; in the assay with SNB-19 CNS, 98.6%; in the assay on U251 CNS, 93.6%; in the assay on PC-3 prostate it was 73.1%. Further, the growth in the assay with SK-MEL-5 melanoma is 108%; with UACC-62 melanoma, 88.2%; in the assay with SK-MEL-28 melanoma, 98.8%; in the assay with SK-MEL-2 melanoma it was 93.7%; with EKVX NSCLC, 85.1%; with SN12C renal it was 95.8%. The growth was 108% in the assay on TK-10 renal; 98.3% in the assay on ACHN renal; 69.4% with CAKI-1 renal; 99.7% in the assay on A498 renal; 83.9% with CCRF-CEM leukemia; 86% in the assay on MOLT-4 leukemia.
Turning to `O=C(NNc1ccccc1)c1ccccc1`, the growth in the assay with HCT-15 colon is 47.7% and 40.7%; with HT29 colon it was 85.5% and 84.8%; in the assay on SNB-75 CNS it was 70.6% and 87.6%; with SNB-19 CNS, 95% and 99.3%; with U251 CNS, 90.8%; in the assay on PC-3 prostate, 75.1% and 53.8%. The growth with SK-MEL-5 melanoma is 98.8% and 100%; in the assay with LOX IMVI melanoma it was 58.4% and 52.7%; in the assay on SK-MEL-28 melanoma it was 89.8% and 108%; in the assay with SK-MEL-2 melanoma, 81.5% and 49.8%; in the assay with SN12C renal it was 84.5% and 80%; in the assay with UO-31 renal, 51.1%. For the same molecule, the growth is 65.3% with TK-10 renal; 57% and 38.5% with ACHN renal; 22.7% with CAKI-1 renal; 118% and 103% in the assay on A498 renal; 54.4% and 41.3% with MOLT-4 leukemia.
On to `Oc1ccccc1C=Nc1ccc(N2CCN(c3ccccc3)CC2)cc1`, for which the growth with HCT-15 colon was 99.8%; in the assay on HT29 colon it was 99.5%; in the assay with SNB-75 CNS, 79.9%; with SNB-19 CNS it was 107%; in the assay on U251 CNS, 99.9%; with PC-3 prostate it was 77.8%. For the same molecule, the growth in the assay with SK-MEL-5 melanoma was 97.2%; with LOX IMVI melanoma, 98.5%; in the assay on SK-MEL-28 melanoma it was 109%; with SK-MEL-2 melanoma, 102%; in the assay on EKVX NSCLC, 113%; with SN12C renal, 102%. Further, the growth was 86.3% in the assay with UO-31 renal; 93.8% with TK-10 renal; 72.9% in the assay with ACHN renal; 91.9% with CAKI-1 renal; 98.6% in the assay with A498 renal; 62.2% in the assay on CCRF-CEM leukemia. In the assay on MOLT-4 leukemia, the growth was 93.5%.
